Assay outcomes deposited in PubChem by several laboratories.
Shn3 inh set2: reduces Shn3 3'UTR luciferase signal in osteoblasts. Clone20 osteoblast Shn3 3'UTR firefly luciferase, 24 h. inhibition, % at 12.5 µM. 360,000 compounds, 0.52% hits;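 active = mean inhibition of at least 75% with every replicate also reaching 75%; inconclusive = mean inhibition at least 75% but some replicate below; inactive = mean inhibition below 75%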;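 also: 0% = median of neutral control wells and 100% = pilot-screen positive control compound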
Mdm2 MdmX PPI: inhibitors of human Mdm2/MdmX interaction | SaOS-2 split-luciferase Mdm2/MdmX complementation, luminescence | 330,000 compounds, 3% hits | inhibition, % at 8 µM;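 active = inhibition of at least 50% at 8 µM in the primary screen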
CSC inhib: blocks cancer stem cells | cancer stem cell-like cells viability, luminescence | inhibition, % at 7.5 µM | 300,000 compounds, 1.1% hits | AID 2717; in the data active = inhibition above about 75%; inconclusive = no clear call, values can overlap the other calls; tested in HMLE shEcad cells
Beta apoptosis: beta cell apoptosis inhibition; AID 435005; protection from apoptosis, % (test concentration not listed); INS-1E cytokine-induced death, ATP luminescence, 48 h; percent of positive-control rescue, neutral wells zero; 300,000 compounds, 0.8% hits;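 active = Every replicate reaches about 75%, or at least half do and their mean reaches it too, limit read from the data; inconclusive = At least half of replicates reach the limit but their mean does not; inactive = Under half of replicates reach the limit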;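 also: 0% = cytokine-treated negative control wells and 100% = positive control rescue; higher means more ATP so stronger rescue from cytokine killing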
Gli-Sufu block: antagonists of Gli-Sufu signaling; Sufu-KO-LIGHT fibroblasts, Gli luciferase reporter luminescence; inhibition, % at 5 µM; 340,000 compounds, 0.74% hits; AID 588413;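 active = inhibition above about 55%, limit read from the data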;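 also: 0% = DMSO-treated cells and 100% = wells with medium but no cells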
PAX8 inh HTS: inhibitors of PAX8 transcriptional activity in RMG-I cells; 360,000 compounds, 1.2% hits; inhibition, % at 12.6 µM; RMG-I TPO-luciferase reporter, SteadyGlo, 24 h;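 active = mean replicate inhibition at least 60% with every replicate also reaching 60%; inconclusive = only one of the two criteria is met; inactive = mean below 60% and not all replicates reaching 60%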;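 also: luciferase light reporting Pax8 driven TPO promoter activity; plate controls were median of neutral control wells for no effect and mitoxantrone controls for full effect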
Mdm2-MdmX conf: human Mdm2/MdmX binding inhibition, confirmed; inhibition, % at 8 µM; luminescent assay; 10,000 compounds, 55% hits; shares compounds with Mdm2 MdmX PPI; AID 489028; in the data active = inhibition above about 40%
FLuc counter: inhibits full-length luciferase, flagging false Mdm2/MdmX hits; shares compounds with Mdm2 MdmX PPI; SaOS-2 full-length luciferase counterscreen, luminescence; inhibition, % at 8 µM; 6,200 compounds, 77% hits; AID 504607;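 active = mean inhibition at 8 µM reaching about 37%, which flags the compound as non-specific, limit read from the data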;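 also: p53-null SaOS-2 cells with luciferase driven by a doxycycline-inducible promoter; compound on cells about two nights before reading with doxycycline added after day one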
Starred values were filed as active, the others as inactive; ? = inconclusive; · = no result shown. Compounds with a hit are over-represented: about 4% of the library has one in this group of screens.

SMILES	Shn3 inh set2	Mdm2 MdmX PPI	CSC inhib	Beta apoptosis	Gli-Sufu block	PAX8 inh HTS	Mdm2-MdmX conf	FLuc counter
CCC1Oc2ccccc2N(CC(=O)NCCC2=CCCCC2)C1=O (stereo not given)	18	60*	10	2	-39	·	9	·
COC(=O)Nc1ccc(S(=O)(=O)N2CCCc3ccccc32)cc1	-1	55*	80*	27	-3	·	49*	56*
O=C(/C=C/c1cccc([N+](=O)[O-])c1)NCc1cccnc1	·	24	·	-4	-9	·	·	·
CN1CCN(CC/C=C2/c3ccccc3Sc3ccc(S(=O)(=O)N(C)C)cc32)CC1	-18	67*	0	-8	3	-18	27	·
N/C(=N\OC(=O)c1cccc2ccccc12)c1ccc(Br)cc1	-19	98*	-3	12	-13	3	80*	94*
COc1ccc(-c2noc(CCC(=O)NCC3CCCO3)n2)cc1 (stereo not given)	17	8	-5	-5	-2	-30	·	·
CCOc1cc(-c2nc(-c3ccccc3)c(-c3cc([N+](=O)[O-])ccc3C)[nH]2)ccc1O	19	57*	·	5	9	29	13	·
CCC(=O)N1C[C@H](O)COC[C@@H]2O[C@H](CC(=O)NCc3cc(F)cc(F)c3)CC[C@H]21	·	·	·	·	·	-7	·	·
CCN1C(=O)CS/C1=N\S(=O)(=O)c1ccc(Cl)cc1	8	-17	6	0	5	5	·	·
Cn1c(N)c(C(=O)COC(=O)c2ccc(F)cc2Cl)c(=O)n(C)c1=O	2	8	-12	-6	-2	-6	·	·
CS(=O)(=O)c1nc(-c2ccc(Br)cc2)cc(-c2ccccc2)c1C#N	98*	100*	86*	19	9	·	76*	52*
COc1ccc(-c2oc3ccc(-c4cc(OC)c(OC)c(OC)c4)cc3c2C#Cc2ccccn2)cc1	16	85*	37	-1	17	52	64*	64*
Cn1cc(C(=O)c2ccc(Cl)cc2Cl)cc1C(=O)N/N=C(\N)COc1ccc(Cl)cc1Cl	59	67*	-17	19	7	·	41*	40*
CCCCn1c(=N)n(CC(O)COc2ccccc2)c2ccccc21 (stereo not given)	68	49	4	·	29	·	·	·
O=C(Nc1cccc(F)c1)N1CCCCN2[C@H](CO)[C@H](c3ccc(C#CC4CC4)cc3)[C@H]2C1	·	·	·	·	·	0	·	·
O=C(C[C@@H]1CC[C@@H]2[C@H](COC[C@H](O)CN2S(=O)(=O)c2ccccc2)O1)NCCN1CCCCC1	·	·	·	·	·	5	·	·
CCOC(=O)c1c(NC(=O)COc2ccccc2C#N)sc2c1CC(C)(C)NC2(C)C	12	51*	-2	7	29	·	15	·
COc1ccc(-c2sc3cc(OC)c(OC)cc3c2C#CCCO)cc1	22	37	64	-1	-2	9	·	·
Cc1ccc(/C=C2\SC(=S)N(CCCC(=O)Nc3ccc(O)cc3)C2=O)cc1	17	93*	34	-1	42	42	89*	47*
O=C(Nc1ccccc1)N1CCCCN2[C@H](CO)[C@@H](c3ccc(C4=CCCCC4)cc3)[C@H]2C1	·	·	·	·	·	16	·	·
NC(CCc1ccccc1)c1csc(NC(=O)NCCc2ccccc2)n1 (stereo not given)	10	·	·	·	·	2	·	·
CN(C)c1ccc(-c2cc(O)c3ncccc3c2)cc1	72	92*	115*	88*	0	-14	84*	50*
O=[N+]([O-])c1ccc(-c2ccc(/C=N/Nc3nc(N4CCCCC4)nc(N4CCCCC4)n3)o2)cc1	28	77*	·	·	12	14	15	75*
COc1cc(C2CC(c3cccs3)=NN2C(=O)CCl)ccc1OC(F)F (stereo not given)	57	99*	34	·	13	-32	100*	51*
COC(=O)c1cc(Cl)c(NC(=O)/C=C/c2ccc(Cl)cc2)cc1OC	3	58*	8	4	0	·	-32	·
SMILES	Shn3 inh set2	Mdm2 MdmX PPI	CSC inhib	Beta apoptosis	Gli-Sufu block	PAX8 inh HTS	Mdm2-MdmX conf	FLuc counter
O=c1nc(Nc2ccc(OCc3ccccc3)cc2)sc2ncccc12	62	69*	48	-4	-4	16	82*	23
NCCN1CCN(CC(=O)N2c3ccccc3C(=O)Nc3cccnc32)CC1	-3	-5	-9	-5	-5	9	·	·
C[C@H](CO)N1C[C@H](C)[C@H](CN(C)C(=O)Nc2ccc(C(F)(F)F)cc2)Oc2ccc(NS(=O)(=O)c3ccc(F)cc3)cc2C1=O	·	·	·	·	·	-17	·	·
O=C(Nc1ccc(N2CCN(C(=O)c3ccccc3F)CC2)cc1)c1cncc(Br)c1	15	63*	6	-4	-10	-19	62*	21
CN(C)CC(=O)N[C@@H]1C=C[C@H](CC(=O)NCCN2CCCCC2)O[C@@H]1CO	·	·	·	·	·	8	·	·
Cn1nccc1C(=O)N/N=C/c1c(O)ccc2ccccc12	94*	82*	63	100*	85*	51	80*	31
COc1ccc(NC(=O)N[C@@H]2CC[C@@H](CCNS(=O)(=O)c3cccc(Cl)c3)O[C@@H]2CO)cc1	·	·	·	·	·	7	·	·
O=C(c1ccccc1)N1C[C@@H]2[C@H](c3ccccc31)[C@@H](CO)N2S(=O)(=O)c1ccccc1	·	·	·	·	·	4	·	·
C[C@@H]1CN([C@@H](C)CO)C(=O)c2cccc(NS(C)(=O)=O)c2O[C@@H]1CN(C)Cc1ccc2c(c1)OCO2	·	·	·	·	·	-15	·	·
O=C(C[C@@H]1CC[C@@H]2[C@H](COC[C@H](O)CN2Cc2cc(F)cc(F)c2)O1)NC1CCCC1	·	·	·	·	·	9	·	·
C[C@H](CO)N1C[C@H](C)[C@H](CN(C)Cc2ccc3c(c2)OCO3)Oc2ccc(NC(=O)Nc3ccc(C(F)(F)F)cc3)cc2CC1=O	·	·	·	·	·	7	·	·
Cc1c(NC(=O)CSc2nnc3c4ccccc4n(CCc4ccccc4)c3n2)c(=O)n(-c2ccccc2)n1C	54	100*	38	4	1	·	90*	52*
Cc1ccc(-c2nn3c(C)nnc3c3ccccc23)cc1S(=O)(=O)NC(C)(C)CO	-10	71*	-1	·	22	-31	53*	78*
CCOc1ccc(NC(=O)Nc2ccc3nsnc3c2)cc1	-5	7	29	4	-22	-91	·	·
Cc1cccc(NC(=O)c2ccc(Cn3cc(C(F)(F)F)ccc3=O)cc2)c1	26	-7	36	-11	-16	24	·	·
CCOC(=O)c1sc2nc(CSc3ccccc3)nc(N3CCCN(C)CC3)c2c1C	5	74*	31	12	45	28	43*	63*
C[C@H]1CN([C@@H](C)CO)C(=O)c2c(c3ccccc3n2C)-c2ccccc2CO[C@@H]1CN(C)Cc1ccc(Oc2ccccc2)cc1	·	·	·	·	·	56	·	·
CNC[C@@H]1Oc2c(NC(=O)NC(C)C)cccc2C(=O)N([C@@H](C)CO)C[C@@H]1C	·	·	·	·	·	-4	·	·
C[C@@H]1CN([C@H](C)CO)C(=O)Cc2cc(NC(=O)Cn3cnnn3)ccc2O[C@H]1CN(C)S(=O)(=O)c1cn(C)cn1	·	·	·	·	·	0	·	·
